High-throughput results (PubChem)
Compounds with a hit are over-represented: about 0.74% of the library has one in this group of screens.
LYPLA1 inh: counter-screen for PME1 inhibitors: inhibitors of human LYPLA1. 320,000 compounds, 0.16% hits. recombinant LYPLA1, FP-Rh probe fluorescence polarization. O75608. inhibition, % at 5.9 µM;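 active = inhibition above the mean of all tested compounds plus 3 SD, set per campaign, cut at about 14% in these data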;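 also: inhibitors block serine hydrolase probe labeling of LYPLA1 so polarization falls; 0% = enzyme with DMSO and 100% = wells lacking LYPLA1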
Target sequence (O75608 whole entry, looked up): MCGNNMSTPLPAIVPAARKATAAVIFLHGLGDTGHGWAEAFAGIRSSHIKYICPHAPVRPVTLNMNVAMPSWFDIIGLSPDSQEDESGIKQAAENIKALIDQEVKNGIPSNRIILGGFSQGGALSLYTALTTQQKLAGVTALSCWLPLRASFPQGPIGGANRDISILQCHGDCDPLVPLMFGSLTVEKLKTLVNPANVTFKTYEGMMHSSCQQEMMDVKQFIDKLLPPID
Redox H2O2 prof: compounds producing H2O2 with reducing agent – biochemical, NIH compound library profiling, artefact control for MLSCN library redox annotation, primary screen. DTT-dependent redox cycling H2O2, phenol red/HRP absorbance; 100% = 100 µM peroxide control, 0% = buffer. 200,000 compounds, 0.03% hits. activation, % at 10 µM;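 active = activation of at least 50% relative to the plate's high and low controls in the primary single-dose screen; inactive = activation below 50%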;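 also: compound incubated with DTT at 0.8 mM final as the reducing agent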
LYPLA2 counter: LYPLA2 (human) inhibition in PME1 counter-screen | O95372 | recombinant LYPLA2, FP-Rh probe fluorescence polarization | inhibition, % at 5.9 µM | 320,000 compounds, 0.38% hits | AID 2177;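 active = inhibition above the screen-wide mean plus 3 SD, limit set per campaign, cut at about 26% in these data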;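 also: 0% = LYPLA2 with DMSO and 100% = wells lacking LYPLA2 enzyme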
Target sequence (O95372 whole entry, looked up): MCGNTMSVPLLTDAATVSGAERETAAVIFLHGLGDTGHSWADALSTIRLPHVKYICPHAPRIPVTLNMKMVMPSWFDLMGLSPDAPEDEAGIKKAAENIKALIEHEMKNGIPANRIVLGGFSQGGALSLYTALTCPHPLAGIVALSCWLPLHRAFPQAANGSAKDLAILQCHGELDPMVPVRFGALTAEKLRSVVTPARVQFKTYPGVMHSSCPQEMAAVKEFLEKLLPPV
p97 inhibitor: human p97 ATPase inhibition | P55072 | inhibition, % at 8 µM | recombinant p97 ATPase, Kinase-Glo ATP luminescence, 3 h | 220,000 compounds, 0.42% hits; in the data active = inhibition above about 15%;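 also: 0% = DMSO vehicle and 100% = wells lacking enzyme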
p97 inh conf: human p97 ATPase inhibition, confirmation; shares compounds with p97 inhibitor; recombinant p97 ATPase, Kinase-Glo ATP luminescence; inhibition, % at 8 µM; AID 1517; 760 compounds, 44% hits;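 active = percent inhibition of p97 ATPase above a set limit, the primary screen's mean plus 3 SD, cut at about 15% in these data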;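 also: 0% = DMSO wells and 100% = wells lacking p97 protein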
LYPLA1 confirm: counter-screen for PME1 inhibitors: confirmation of human LYPLA1 inhibitors; shares compounds with LYPLA1 inh; recombinant LYPLA1, FP-Rh probe fluorescence polarization; inhibition, % at 5.9 µM; 480 compounds, 69% hits; AID 2233;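 active = mean inhibition across replicates above the hit cutoff set in the primary screen, cut at about 15% in these data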;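 also: loss of FP-Rh probe labeling of LYPLA1 seen as lower polarization; 0% = LYPLA1 with DMSO and 100% = wells lacking LYPLA1 enzyme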
LYPLA2 confirm: counter-screen for PME1 inhibitors: confirmation of human LYPLA2 inhibitors; shares compounds with LYPLA2 counter; 1,100 compounds, 72% hits; inhibition, % at 5.9 µM; recombinant LYPLA2, FP-Rh probe fluorescence polarization;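 active = mean inhibition across replicates above the hit cutoff set in the primary screen, cut at about 26% in these data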;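 also: blocked labeling of the enzyme by serine hydrolase FP-Rh probe lowers polarization; 0% = enzyme with DMSO and 100% = wells lacking LYPLA2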
Active calls of the source: *; x = not tested or not shown.

SMILES	LYPLA1 inh	Redox H2O2 prof	LYPLA2 counter	p97 inhibitor	p97 inh conf	LYPLA1 confirm	others
COc1ccccc1-c1nnc(NC(=O)C(C)SC2=NCCS2)s1 (centres undefined)	-6.5	-1.2	-11.1	17.2*	19.6*	x
O=C(CCCCCCN1C(=O)c2ccccc2C1=O)N1CCC(c2ccccc2)C1 (centres undefined)	67.8*	0.1	75.8*	-13.1	x	68.2*	LYPLA2 confirm=69.8*
COc1ccc(-n2nc(C(=O)NCC(=O)N3CCN(Cc4ccccc4)CC3)c3ccccc3c2=O)c(OC)c1	35.6*	x	78.7*	x	x	39.3*	LYPLA2 confirm=80.6*
O=c1c(-c2ccc([N+](=O)[O-])cc2)coc2c(O)c(O)ccc12	-8.6	x	2.5	18.2*	24.4*	x
Cc1c(C=Nc2ccc(S(=O)(=O)CCO)cc2)c(O)[nH]c(=O)c1C#N	-1.1	x	0.3	x	x	x
COC(=O)Cc1nc(Nc2ccccc2)sc1C	0.8	x	7.1	20.3*	5.2	x
COc1ccc(C2=NN(c3ccccc3)C(=O)/C2=C\c2ccc(O)c(OC)c2)cc1	0.4	0.6	-1.5	34.8*	6.9	x
CN(C)Cc1c(O)ccc2c(=O)c(-c3ccc(Cl)cc3)coc12	1.7	x	7.3	x	x	x
Cc1cc(C)c(O)c(-c2n[nH]c3c2C(c2cccc(O)c2)N(Cc2ccco2)C3=O)c1 (centres undefined)	-17.0	x	-20.0	7.3	x	x
O=C(c1ccc(S(=O)(=O)N2CCCC2)cc1)N1CCCCCC1	-0.6	x	2.9	4.0	x	x
O=C(CNC(=O)OCc1ccccc1)Nc1ccc(F)cc1	0.1	x	1.6	x	x	x
CCCCN(C(=O)c1ccc(C)o1)c1c(N)n(CC(C)C)c(=O)[nH]c1=O	-2.6	x	-0.6	x	x	x
Cc1cc2c(N)cccc2nn1	46.8*	1.7	52.1*	31.8*	9.2	2.8	LYPLA2 confirm=45.7*
Cc1cc(NS(=O)(=O)c2ccc(Nc3nc(-c4sc(NC(=O)c5ccccc5)nc4C)cs3)cc2)no1	41.1*	0.1	58.9*	0.7	x	36.8*	LYPLA2 confirm=37.4*
CN1C(=O)NC(c2ccccc2[N+](=O)[O-])C2=C1CC(C)(C)CC2=O (centres undefined)	-2.5	x	-3.1	x	x	x
Nc1c(N2CCCC2)cc(Cl)c2nonc12	72.1*	6.3	72.2*	31.7*	19.9*	0.0	LYPLA2 confirm=-1.4
CCOC(=O)C1CCN(c2ncnc3c2nnn3Cc2ccccc2Cl)CC1	28.0*	0.2	48.4*	-1.6	x	40.4*	LYPLA2 confirm=53.6*
Cn1nc(-c2ccccn2)nc2c(=O)n(C)c(=O)nc1-2	91.7*	x	90.0*	34.0*	33.3*	88.6*	LYPLA2 confirm=92.4*
CCC(CNc1cc(OC)cc2cccnc12)NC1CCCCC1 (centres undefined)	22.5*	x	29.7*	24.4*	6.8	12.9	LYPLA2 confirm=43.4*
CCOC(=O)Oc1c(OC)cc(C(=O)O[C@@H]2C[C@@H]3CN4CCc5c([nH]c6cc(OC)ccc56)[C@H]4C[C@@H]3[C@H](C(=O)OC)[C@H]2OC)cc1OC	-5.4	x	-2.2	x	x	x
CC1=C(C(=O)N2CCCC(N3CCN(c4cccc(C(F)(F)F)c4)CC3)C2)OCCO1 (centres undefined)	-0.1	x	7.2	x	x	x
C#CCOCCOCCOCCNc1nc(N2CCN(C(=O)CCCCCCCCCCNC(=O)Cn3cc(CCCCCN)nn3)CC2)nc(N2CCN(C(=O)CCCCCCCCCCNC(=O)[C@H]([C@@H](C)CC)n3cc(CCCCN=C(N)N)nn3)CC2)n1	2.7	x	23.7	x	x	x
COc1ccccc1C(=O)NCC(=O)N=Nc1c(O)n(C(C)C)c2ccccc12	19.9*	x	-8.4	x	x	26.7*
Nc1ccc(N2CCCCC2)c2nonc12	78.7*	-1.0	89.6*	44.2*	10.4	3.9	LYPLA2 confirm=-0.2
Nc1c(/C=C2\C=Nc3ccccc32)c(=O)nc2sc(CC(=O)N3CCOCC3)nn12	-0.8	x	5.3	x	x	x
SMILES	LYPLA1 inh	Redox H2O2 prof	LYPLA2 counter	p97 inhibitor	p97 inh conf	LYPLA1 confirm	others
Cc1ccc(NC(=O)COC(=O)CCC(=O)c2ccc(C(C)(C)C)cc2)c([N+](=O)[O-])c1	-2.7	0.1	0.3	1.2	x	x
Cc1nnc(N/N=C\c2ccc(-c3ccccc3[N+](=O)[O-])o2)n1N	4.5	-0.4	6.1	17.2*	5.9	x
O=C(O)c1cc(NN=C2c3ccccc3-c3ccccc32)ccc1Cl	16.2*	x	12.6	x	x	16.4*
COc1ccc(N2C(=O)C(Cl)=C(Nc3ccc(OC)cc3OC)C2=O)cc1	1.4	-0.8	-1.9	3.8	x	x
Oc1ccc2ccccc2c1/C=N/c1nccs1	2.3	2.4	1.3	7.2	x	x
O=C(c1ccc(S(=O)(=O)N2CCCCC2)cc1)N1CCN(CCN2C(=O)c3cccc4cccc(c34)C2=O)CC1	20.3*	-3.0	34.5*	2.3	x	42.2*	LYPLA2 confirm=59.8*
